In the library only some 2% were active in any assay of this set; here they are far more common.
MBD2 inh: inhibitors of human MBD2 binding to methylated oligonucleotide. actives 0.31% (n = 370,000). AID 686964. TR-FRET. inhibition, % at 4.4 µM; in the data active means inhibition above about 13%
UHRF1 MBD2 ctr: human UHRF1 methylated DNA binding inhibitors; Q96T88; actives 0.75% (n = 370,000); UHRF1 binding to methylated oligo, TR-FRET; inhibition, % at 4.4 µM; in the data active means inhibition above about 21%;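 further: UHRF1 SRA domain binding a hemimethylated CpG hairpin DNA probe; 0% = median of test compound wells and 100% = reference inhibitor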
Target sequence (Q96T88 whole entry, looked up, the tested form may be a part): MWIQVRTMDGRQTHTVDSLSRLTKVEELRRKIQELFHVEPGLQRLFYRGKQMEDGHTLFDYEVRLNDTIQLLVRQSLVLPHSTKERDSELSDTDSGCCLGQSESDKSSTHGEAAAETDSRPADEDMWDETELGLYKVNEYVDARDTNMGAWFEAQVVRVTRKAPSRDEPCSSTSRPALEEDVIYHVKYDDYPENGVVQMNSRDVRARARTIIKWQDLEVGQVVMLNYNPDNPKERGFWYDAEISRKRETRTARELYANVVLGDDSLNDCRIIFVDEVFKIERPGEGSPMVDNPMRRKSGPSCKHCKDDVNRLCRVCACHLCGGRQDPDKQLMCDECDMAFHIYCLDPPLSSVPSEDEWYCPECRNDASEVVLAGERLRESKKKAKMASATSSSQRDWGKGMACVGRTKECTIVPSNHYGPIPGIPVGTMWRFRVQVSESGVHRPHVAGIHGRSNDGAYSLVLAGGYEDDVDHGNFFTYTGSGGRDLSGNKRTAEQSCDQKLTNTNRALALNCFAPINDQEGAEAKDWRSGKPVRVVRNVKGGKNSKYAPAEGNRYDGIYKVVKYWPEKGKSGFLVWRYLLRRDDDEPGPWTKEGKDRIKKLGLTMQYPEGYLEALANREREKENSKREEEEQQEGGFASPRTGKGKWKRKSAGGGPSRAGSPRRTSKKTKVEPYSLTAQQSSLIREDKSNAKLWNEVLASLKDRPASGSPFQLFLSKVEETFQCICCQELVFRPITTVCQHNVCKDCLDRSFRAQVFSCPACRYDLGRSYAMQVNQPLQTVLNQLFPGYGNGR
Rin1 Abl inh: inhibitors of human Rin1-Abl protein interaction | P00519+Q13671 | TR-FRET Rin1/Abl binding, biochemical | inhibition, % at 7.35 µM | actives 0.4% (n = 360,000) | AID 588664; in the data active means inhibition above about 5%, passing the limit was not always enough
LEDGF integ inh: blocks HIV-1 LEDGF/p75-dependent DNA integration; TR-FRET IN-LEDGF/p75 DNA integration, Eu/Cy5; inhibition, % at 3.7 µM; actives 0.64% (n = 370,000);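 active means inhibition above the screen-wide mean plus 3 SD, cut at about 13% in these data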;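 further: signal is the Cy5 over europium emission ratio at 671 and 618 nm; 0% = plate median of compound wells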
TCR CD3 inh: blocks the human TCR-CD3 interaction. TAMRA-labeled TCR probe fluorescence, biochemical. actives 0.37% (n = 360,000). AID 651800. inhibition, % at 9.4 µM; in the data active means inhibition above about 19%;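 further: recombinant mutant TCR 2C K166C tagged with TAMRA read by polarization; 0% = receptor in buffer alone and 100% = receptor with positive control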
Rin1 Abl conf: confirmation of inhibitors of human Rin1-Abl interaction | shares compounds with Rin1 Abl inh | TR-FRET Rin1-Abl binding, purified proteins | inhibition, % at 7.35 µM | actives 49% (n = 1,300)
GFP quencher: counter-screen for Rin1-Abl inhibitors: GFP fluorescence quenchers. AID 602125. shares compounds with Rin1 Abl inh. actives 8.5% (n = 1,300). inhibitors/quenchers counterscreen. inhibition, % at 6.75 µM;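 further: ABL1-eGFP fusion protein alone without its partner RIN1-SBP; 0% = protein with vehicle and 100% = wells lacking protein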
GFP quench dose: GFP fluorescence interference dose response; GFP fluorescence interference/quenching counterscreen; shares compounds with Rin1 Abl inh; 230 tested, under 10 active; IC50, µM; call rule not given here;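 further: ABL1-eGFP fusion protein alone without its RIN1 binding partner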
Starred values were filed as active, the others as inactive; / = no result given. Unless noted, no stated cut-off is given here; in the data, active means inhibition above about 6.5%; inactive means the rest.

SMILES	MBD2 inh	UHRF1 MBD2 ctr	Rin1 Abl inh	LEDGF integ inh	TCR CD3 inh	Rin1 Abl conf	GFP quencher	others
COc1cccc2sc(Nc3nc(-c4ccncc4)cs3)nc12	1	-2	1	7	0	/	/
CC1(NC(=O)Nc2cc([N+](=O)[O-])ccc2O)CCS(=O)(=O)C1 (stereo not drawn)	-20	-6	-6	6	-4	/	/
CN(C(=O)c1ccc(NC(=O)Cc2cccc(NC(=O)C3CCN(C(=O)C4CCCC4)CC3)c2)cc1)C1CC1	-7	-2	20*	3	-7	28*	0	GFP quench dose=>68
COc1cccc(-c2cnc(C(O)c3ccc(-c4ccccc4)cc3)[nH]2)c1 (stereo not drawn)	2	0	3	2	-4	/	/
COc1ccc(C)cc1S(=O)(=O)n1cnc2ccccc21	-6	1	-2	0	-2	/	/
CCCC(=O)NC(c1ccccc1OC)c1ccc2cccnc2c1O (stereo not drawn)	/	/	7.0*	/	/	5	3
Cc1cccc(C(=O)Nc2cccc(C(=O)N/N=C/c3ccccn3)c2)c1	2	-3	19*	2	-2	-3	0
CC1(C)Cc2cccc(OCC(=O)OCC(=O)NCc3ccc(F)cc3)c2O1	-5	1	1	1	7	/	/
O=S(=O)(NCC(Nc1ccc(Cl)cc1)c1ccccc1)c1ccccc1 (stereo not drawn)	-2	4	-4	6	-7	/	/
C[C@H]1CN([C@@H](C)CO)S(=O)(=O)c2ccc(C#CC3CC3)cc2O[C@H]1CN(C)C(=O)c1cccnc1	0	6	-2	4	4	/	/
Nc1[nH]c(C(=O)c2ccccc2)c(-c2ccc(C(F)(F)F)cc2)c1C(=O)NCc1ccc(Cl)cc1Cl	3	0	/	-2	-8	/	/
CCCCNC(=O)C1(C)CCCCCN1Cc1cccc2c(OC)cc(C(=O)OCC)cc12 (stereo not drawn)	1	0	6.9*	-4	-3	-2	1
Cc1ncc(CN2CCC(C(=O)Nc3cccc(-c4cscn4)c3)CC2)cn1	-4	0	2	8	-1	/	/
COc1ccc(N2C(=O)N3[C@H](c4ccc(Cl)cc4)[C@@H]4C(=O)N(C5CCCCC5)C(=O)[C@@H]4[C@]3(C)C2=O)cc1	7	22*	1	1	-1	/	/
COC(=O)c1ccc(C(=O)OC)nc1	0	0	2	0	5	/	/
CCCCN1C(=O)N(C)C2NC(=O)NC21 (stereo not drawn)	3	-2	66*	-3	7	76*	1	GFP quench dose=>67
COc1ccc(NC(=O)c2c[nH]n3c(=O)cc(C4CCN(C(=O)OC(C)(C)C)CC4)nc23)cc1Cl	7	39*	0	1	0	/	/
O=C(C(Cl)Cl)N1CCN(Cc2ccc3c(c2)OCO3)CC1	-1	-1	6.9*	-1	11	3	2
O=C(NCCc1ccc(Cl)cc1)c1cccc(NC2=NC3CS(=O)(=O)CC3S2)c1 (stereo not drawn)	0	-1	8.4*	2	4	8.0*	0
Cc1nn(CC(=O)Nc2ccc(C(=O)N3CCCCC3)cc2)c(=O)c2ccccc12	0	2	12*	-2	1	13*	0
C#CCOCCOCCOCCNc1nc(N2CCN(C(=O)CCCCCCCCCCNC(=O)[C@H](CCCCN)n3cc(CCO)nn3)CC2)nc(N2CCN(C(=O)CCCCCCCCCCNC(=O)[C@H](CCCCN)n3cc(CCO)nn3)CC2)n1	/	/	19*	/	/	20*	1
CC(C)n1cc(CN2CCC(C(=O)Nc3cccc(-c4cscn4)c3)CC2)cn1	1	-3	11*	2	3	24*	1	GFP quench dose=>68
COC(=O)[C@]12CCCCC=C1N(Cc1ccccc1)C(=O)[C@H](CC(=O)NCc1cccc3ccccc13)C2	-1	2	/	0	7	/	/
C[C@H](CO)N1C[C@H](C)[C@@H](CN(C)Cc2ccc(-c3ccccc3)cc2)Oc2c(NC(=O)c3ccncc3)cccc2C1=O	-9	-1	22*	2	7	27*	-3
COc1ccc(C2C(C(=O)N3CCN(c4ccccn4)CC3)CCC(=O)N2c2ccc(OC)cc2)cc1 (stereo not drawn)	-4	-1	7.5*	4	1	4	-3
SMILES	MBD2 inh	UHRF1 MBD2 ctr	Rin1 Abl inh	LEDGF integ inh	TCR CD3 inh	Rin1 Abl conf	GFP quencher	others
COc1cccc(-c2nnc(NC(=O)c3ccc(S(=O)(=O)N4CCOCC4)cc3)o2)c1	/	/	3	/	/	/	/
Cc1ccc(S(=O)(=O)N2CCN(C(=O)Cn3cnc4c3c(=O)n(C)c(=O)n4C)CC2)cc1C	-8	-1	17*	3	3	19*	-1	GFP quench dose=>68
COC(=O)c1ccc2nc(-c3ccco3)c(Cc3ccccc3)n2c1	1	22*	6	9	9	/	/
CC1(C(=O)NS(=O)(=O)C2CC2)CCCN(C(=O)c2ccc3c(c2)OCO3)C1 (stereo not drawn)	4	-2	0	0	3	/	/
CCCN1C(=O)c2n[nH]c(C)c2C1c1ccc(Br)cc1 (stereo not drawn)	1	-2	/	1	4	/	/
CN(CC(=O)Nc1ccccn1)S(=O)(=O)c1ccc(Cl)cc1	1	5	36*	-1	-4	-3	-2
C/C(=N/Nc1ncc(Br)cn1)c1ccc(Br)cc1	-1	-3	0	2	11	/	/
COc1cccc(CC(=O)O[C@@H]2CCC[C@@]3(C(=O)N(Cc4ccccc4)c4ccccc43)[C@H]2NC(=O)CCc2ccccc2)c1	-1	1	/	-2	/	/	/
Cc1cc(N2CCOCC2)nc(SCC(=O)c2ccc(Cl)cc2)n1	-5	2	15*	1	2	15*	-1
Cc1ccc(C(C[N+](=O)[O-])c2c(C)[nH]n(-c3ccccc3)c2=O)cc1 (stereo not drawn)	-2	-2	6.0*	2	-1	2	-1
O=C(c1ccccc1)N1CCN(c2ccc(NCc3ccc4c(c3)OCO4)cc2)CC1	-8	-1	12*	2	1	12*	-1
Cc1ccccc1CNC1CCC12CCC(c1ccccc1)CC2 (stereo not drawn)	0	0	/	2	/	/	/
Cn1c(SCC(=O)c2ccc(O)c(O)c2)nnc1-c1ccccc1	5	2	-2	-4	6	/	/
c1ccc(CNc2nc(NCCc3ccncc3)c3sccc3n2)cc1	-6	-3	20*	-1	7	10*	0
COc1ccccc1Cc1c(-c2ccccc2)nc2c(C)cc(Br)cn12	1	14	-2	-1	4	/	/
Cc1nc(CNS(=O)(=O)c2cccc(F)c2)cs1	-3	2	6	1	-3	/	/
Cc1ccc(NC(=O)C[n+]2cc(-c3ccc(C)cc3)n3c2CCC3)cc1	-8	1	-1	-2	-9	/	/
COC(=O)c1cn(C(=O)c2cc(OC)cc(OC)c2)c2ccccc12	1	5	1	-4	-13	/	/
Cc1nc(CCNC(=O)C2CCC(=O)N(CCc3cccc(F)c3)C2)sc1C (stereo not drawn)	-1	6	-3	-1	0	/	/
